# This is a sample that favours compounds with a hit; in the whole collection about 4.6% have one here.
# TRHR PAM: TRH receptor (human) allosteric enhancement; TRHR cells, fluo-8 calcium fluorescence, EC20 TRH enhancement; enhancement, % at 2 µM; 360,000 tested, 0.66% active; AID 493056; in the data active = enhancement above about 30%; also: 0% is about no effect
# Target sequence (P34981 whole entry, looked up): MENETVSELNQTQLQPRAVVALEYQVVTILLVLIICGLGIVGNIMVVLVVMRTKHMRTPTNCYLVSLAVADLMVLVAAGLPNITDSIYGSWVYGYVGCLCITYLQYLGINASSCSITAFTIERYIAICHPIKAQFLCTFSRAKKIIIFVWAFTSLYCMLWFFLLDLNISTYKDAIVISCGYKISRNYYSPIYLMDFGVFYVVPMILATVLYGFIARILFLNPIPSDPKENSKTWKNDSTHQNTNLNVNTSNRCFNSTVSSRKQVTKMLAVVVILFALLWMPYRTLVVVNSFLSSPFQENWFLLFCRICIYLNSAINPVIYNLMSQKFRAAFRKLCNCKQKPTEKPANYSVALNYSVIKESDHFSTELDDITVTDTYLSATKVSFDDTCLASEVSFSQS
#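 TRHR-expressing cells loaded with fluo-8 calcium dye were read kinetically (ex 480/em 530) during compound addition, then stimulated with an EC20 of TRH (10 nM final). Enhancement of the Gq-mediated intracellular calcium response was scored.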
# TRHR agonist: TRH receptor (human) agonism; P34981; TRHR cells, calcium flux fluo-8, FDSS agonist mode; activation, % at 2 µM; 360,000 tested, 0.18% active; AID 493084; also: 0% is about no effect
#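 Read-out: compound-evoked intracellular calcium rise in TRHR cells, fluo-8 dye, kinetic FDSS fluorescence at 1 s/cycle following a 10-cycle baseline. Cells cultured overnight before dye loading (30 min–1.5 h, RT).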
# D1 PAM: potentiators of human D1 dopamine receptor. P21728. HEK293 TREx D1 cells, calcium flux, dopamine EC20 potentiation. potentiation, % at 10 µM. 360,000 tested, 0.036% active; in the data active = potentiation above about 30%; also: 0% is about no effect
# D1 antag: antagonists of human D1 dopamine receptor | P21728 | HEK293 TREx D1 cells, calcium flux, dopamine EC80; stronger effect = lower value | activity change, negative = inhibition, % at 10 µM | 360,000 tested, 3.2% active; in the data active = activity change below about -30%; also: % is scaled to controls: 0 for no effect and ±100 for the full control effect
#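 Tetracycline-induced HEK293 Trex D1 cells, force-coupled to calcium, dye-loaded; compounds added and read 180 s, then EC80 dopamine added and calcium flux tracked kinetically another 180 s.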
# D1 ag: human D1 receptor agonism. 360,000 tested, 1% active. AID 504660. HEK293 T-REx D1 cells, calcium flux, agonist mode. activation, % at 2 µM; also: 0% is about no effect
#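 Agonism was scored from calcium flux recorded over 180 s (1 read/s) after pintool compound addition, following a 10-cycle baseline. Cells were inducible force-coupled HEK293 TREx D1, plated overnight at 30 C and loaded with no-wash calcium dye.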
# Starred values were filed as active, the others as inactive; . = not tested or not shown; ! = a repeat was not active. Rule as the data show it, unless noted: active = activation above about 30%; inactive = the rest.
SMILES,TRHR PAM,TRHR agonist,D1 PAM,D1 antag,D1 ag
CCC(C(=O)NCc1ccncc1)c1ccccc1 (stereo unspecified),1,0,1,-9,3
O=C1CC(C(=O)N2CCc3ccccc32)CN1c1ccccc1 (stereo unspecified),-4,0,-2,-31*,0
NC(=O)c1nn(Cc2ccccc2)c(=O)c2ccccc12,2,0,3,17,-1
Cc1ccc(NC(=O)/C(C#N)=C/c2ccc(C)s2)c(C)c1,-5,0,-2,4,43*
O=C(CSc1nc2ncccc2[nH]1)NCc1ccco1,-4,1,-5,15,3
COc1ccc(C(=O)C2CCN(C(=S)NCCc3ccc(OC)c(OC)c3)CC2)cc1,0,1,-3,-19,14
Cc1ccccc1-c1ccc(C(=O)NCc2ccccc2)o1,0,0,-8,-42*,-1
Cc1ccc(NC(=O)Nc2cccc([N+](=O)[O-])c2)cc1F,-1,2,-6,-57*,32*
CCOC(=O)C1(CCOC)CCN(C(=O)c2ccc(CSC)o2)CC1,-8,1,-10,-28,2
COc1cccc(NC(=O)Nc2cc(Cl)ccc2C)c1,9,2,-9,-34*,9
CCOc1ccc(/C=C/c2nc(C#N)c(N3CCC(C)CC3)o2)cc1,-10,0,0,12,3
CS(=O)(=O)c1ccc2nc(NC(=O)C3=NN(c4ccccc4)C(=O)CC3)sc2c1,-8,0,-4,-21,2
N#C/C(=C\c1cccc(NC(=O)c2ccccc2Cl)c1)C(=O)NCCc1ccccc1,35*,1,-5,-19,4
CCOc1ccc(S(=O)(=O)N(C)CC(=O)NCc2ccccn2)cc1,0,0,-1,11,0
CC(=O)N1CCc2c(sc(NC(=O)CSc3ccc(F)cc3)c2-c2nc3ccccc3s2)C1,-3,0,-2,.,2
Cc1cccc(Nc2cc(C)c3c(O)cccc3n2)c1C,-2,6,-10,-92*,13
CN1C(=O)C2(c3ccccc31)c1c(oc3ccccc3c1=O)C(=O)N2CCCO (stereo unspecified),0,0,-6,-31*,3
COc1ccc(NC(=O)c2ccc(CN3CCc4ccccc4C3)cc2)c(OC)c1,-1,-1,-20,-35*,1
COc1ccccc1CN1C[C@@H]2C[C@@H](c3[nH]c4c(C)cccc4c3C)N3CCC[C@@]23C1=O,-4,0,32*,70,44*
O=C(NNC1=NCCCCC1)c1ccccc1,5,0,3,-7,1
Cc1ccccc1Nc1c(-c2ccccn2)nc2ccccn12,12,0,0,-2,3
CCc1cc2c(=O)c(-c3nc(C)cs3)coc2cc1OC(C)C(=O)NCCO (stereo unspecified),-6,0,-2,-33*,0
CCN(CC)c1ccc(S(=O)(=O)N2CCOCC2)cc1NC(=O)CN1C(=O)NC2(CCCC2)C1=O,-9,0,-6,-10,1
O=C(c1ccccc1Cl)N1CCN(S(=O)(=O)N2CCCCC2)CC1,4,-1,-9,4,2
Cc1cccc(OCc2ccc(-c3nc(C#N)c(NCCN(C)C)o3)o2)c1,-7,-3,3,-18,102*
SMILES,TRHR PAM,TRHR agonist,D1 PAM,D1 antag,D1 ag
COCCNC(=O)C(OC(=O)c1cccs1)c1ccccc1 (stereo unspecified),-9,-1,3,-36*,9
Fc1ccc(-c2cc(C(F)(F)F)nc(NCC3CCCO3)n2)cc1 (stereo unspecified),6,-1,2,42,32*
CCc1ccc(/C=C2/Sc3ccccc3N(CC(=O)NCCCN3CCOCC3)C2=O)cc1,8,5,-6,-52*,9
CCN1C(=O)/C(=C/c2cn(C)nc2C)SC1=S,-3,0,-4,-6,-1
CN(C)c1c2ccccc2nc2c(F)c(F)c(F)c(F)c12,-5,0,2,3,2
CN(C)c1ccc(-n2cccc2/C=C/[N+](=O)[O-])cc1,-11,2,-13,-22,3
CCOC(=O)Cc1csc(NC(=O)c2cccc([N+](=O)[O-])c2)n1,1,0,-10,-31*,9
COc1ccc(C2CC(c3ccccc3)=NN2C(=O)CCC(=O)O)cc1 (stereo unspecified),33*,1,-3,1,2
O=[N+]([O-])c1ccc(O)c(N=Cc2sc3ccccc3c2O)c1,-1,17,2,16,27
O=C(O)c1cc(N/N=C/c2cccnc2)ccc1Cl,-2,0,-1,-33*,1
CNC(=O)C1CCN(Cc2cc3ccccc3n2Cc2ccccc2C)CC1,0,0,-2,25,6
O=C(CCCOc1ccccc1)N1CCc2ccccc2C1,0,0,-2,-5,0
Cn1c(=O)n(Cc2ccc(Cl)cc2)c2ccccc21,-7,0,-5,-33*,-3
CCCCNC(=O)/C(C#N)=C/c1ccc(F)cc1F,4,1,-10,-52*,2
COc1ccc(OC)c(-n2nnnc2SCC(=O)Nc2ccccc2N2CCOCC2)c1,3,0,-2,-34*,0
COc1ccc(Nc2nc(-c3ccccc3)nc3ccccc23)c(OC)c1,-5,0,-5,10,3
COc1cccc(CN2CCN(C3CCN(c4ccccc4F)CC3)CC2CCO)c1 (stereo unspecified),10,1,-7,3,4
CCN(CC)S(=O)(=O)c1ccc2[nH]cc(C(=O)NCCN3CCCCCC3)c(=O)c2c1,19,-1,-5,10,3
CCOc1ccc(NC(=O)N2CCN(Cc3ccc4c(c3)OCO4)CC2)cc1,1,-2,-9,-78*,2
COc1ccccc1N1CCN(C2CCCN(C(=O)CN3CCCC3=O)C2)CC1 (stereo unspecified),7,0,-4,-32*,-1
CCN(CC)C(=O)CSc1nnc(-c2cccs2)n1Cc1ccco1,-1,0,-6,-32*,3
CCC(OC(=O)c1ccco1)C(=O)NCc1ccc(C)cc1 (stereo unspecified),-22,0,-10,-77*,-1
CCC(=O)c1cn(CC(=O)Nc2ccccc2Cl)c2ccccc12,-4,0,4,16,-2
